In the supplement of paper PMC6555819:

Each sequence was assayed on VDR:RXRa (NR concentration 270 nM, RXRa partner concentration 90 nM) (assay: PBM binding z-score (relative to random genomic background probes); higher = stronger binding; sequences stand for … in GC…GCGATTGACAGCGTAGAATGAAGG).
Protocol: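 Protein-binding microarray (Agilent 4x180K custom design, double-stranded 60-nt probes: 5' GC cap, 34-nt variable region, 24-nt constant primer region; full probe sequence given). Purified or IVT nuclear receptor:RXRα heterodimers (3:1 NR:RXRα, mostly 270:90 nM) or homodimers were incubated for 1 h in PBS with 2% milk and no ligand, then detected with Alexa488 antibodies. Fluorescence from o1-orientation probes (~5 replicates averaged) was converted to z-scores against 500 random hg19 background probes. Variable regions are seed direct-repeat (DR0–DR5) sites, all their single-nucleotide variants and half-site ablations.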

Sequence	PBM binding z-score
TCATATAGGTAAACAGATGAAAGTCCGTAAGTTA	1.17
CCTTACGGGTCATTCCAGGTTATAGCATCGGAGT	4.87
CGAACGAGGGCATGAGTTGATAGCGAATGCCGAT	1.21
ACTAGCAGGCCAAGGGTCACTCACGATTAGTCCG	2.69
ATATGTAGGTTAGCGGGTCATTCAGTTTGCGCAT	4.74
TCGAGTAGGTTACCAATGGAGCATTCAGCTTTCT	-0.303
CCTCGGAGTACAGAAGGTCAGAGCTGTCCGCTTT	1.64
CGAACTAGGTCAGACCAGGACAGTGAAGGATGAT	1.03
ATATGTAGGTTACATCCAGGTCATTCAGGCTATG	4.11
ACATGTAGGTTATCGGGTCATTCAGTTTGCGCAT	5.39
CCCAGCAGGCCAATCTGGGTCACTCAAGGCTTGA	0.284
TCGAGTAGGTTAGTCGGGACATTCAGCCAACATA	1.19
ATCTCTAGGGAAAGATAGTTCAGTGAATGCAAAT	0.156
CAAACTAGGTCACCGGAAGGTCCAAGTCCGCATG	3.1
TTACCAAGGTGAGCTGAGGTCGTTTATCCAACTC	4.32
AGAACGAGGCCACGCTGAGTTGATAGCAGAGTAG	0.045
TCTGCTAGGACAGTTGGTCAGCTAACGAGCTGCC	-0.792
CCAGATAGGTGAGAAGGTAACTCAGCCTCGATTA	0.254
CAAACTACGTCACGAAAGGTCAAAGTCGAATGAC	4.91
CGAATTAGGTCATCCAGGACAGTGAATACATTGA	5.04

Sequence	PBM binding z-score
CCTAGCAGCCCAGGGTCACTCAAGCATTTCGCTT	2.44
GCAGTCAGGTGAAACGCAGGTAACTCAGGGTGGC	-0.464
ACTTACGCGTCAACGAGGTTATAGCACGCGTATA	3.57
ATACCAAGGCGATCGTGAGGTCGTTGATACTAAC	1.51
ATCTCTAGGTAACAAGTTCAGTGAAAGAGAGGAC	2.13
TATAGTTGGTCACGGAGGTCACACACGACGGGTA	5.81
CGTCCAGGGTCAAAGGTCAGTGAAGAGATGACGG	6.53
CGAACTAGGTCATTCACAGGACAGTGAATAGTAA	2.53
TCATATAGGTAATACACGTGAAAGTCGGCATCTA	1.01
ATCTCTAGGTAAAAGTCCAGTGAATCCCGAGGAT	0.00204
CGAACTAGGGCATGAGTTGATAGCAAATGCCGAT	0.0428
ACTCGGAGGACAAAGGTTAGAGCTACGCCAGTGA	0.555
CCTTACGGGTCACTGACAGATTATAGCATTTGGA	3.13
GGAACGTGGGCATTCGAGTTGATAGCATGGCGAT	-0.17
GATACAGGGGCAGCTAGAGGCCAGAGTATGGAAA	-0.219
CGTCCAAGGTCAATGCTAGGTGAGTGAAAGCATT	3.69
CGAACTAGGTCATCCAGGACAGTGACTACATTGA	4.29
GATGCTAGGTCAGGTTGGTCAGCTAACGGGTACG	0.88
GCTATTTGGTCAGTAAAAGGTCACACACCGGTCG	4.32
GGATCGAGGGCAAAGTTGATAGCATCTGTCGACG	1.44
